PubChem BioAssay AID2314 (National Center for Advancing Translational Sciences (NCATS), 2010)
The campaign covered roughly 300,000 compounds. About 37,000 (12%) were called active. The full list was thinned out, with actives kept by preference. Values without a mark were called inactive. Rule as the data show it: active = max response mostly above about 13% (no sharp cut-off); inactive = mostly below about 14%.

Assay: Cycloheximide Counterscreen for Small Molecule Inhibitors of Shiga Toxin; also: read at 38.3 µM for the half of the compounds with a filed dose; 0% is about no effect
Settings: cell reporter, cycloheximide protein synthesis inhibition counterscreen; active compounds read high

| SMILES | max response |
| --- | --- |
| COc1ccc(NC(=O)CSc2nc(SC)ns2)c(OC)c1 | 42.1% (active) |
| COc1ccccc1Oc1ccc(N2CC(C(=O)OCC(=O)c3ccc(F)cc3)CC2=O)cc1 (stereo unspecified) | 1.71% |
| CC(C)(C)c1ccc(Oc2ccc(N)cc2)cc1 | -11.7% |
| CCN(c1ccc2c(c1)OCO2)S(=O)(=O)c1cc(Br)cc2c1N(C(=O)C1CC1)CC2 | 10.1% |
| COC(=O)c1ccc(C(=O)OC)c(NC(=S)N2CCN(c3ccc(F)cc3)CC2)c1 | -7.21% |
| CC(=O)Oc1cccc(C(=O)Nc2ccccc2NC(=O)c2cccc(OC(C)=O)c2)c1 | 4.65% |
| COc1ccc(/C=C/C2=CC(C)(C)NC(=S)N2)c(OC)c1 | 5.95% |
| Cc1ccc(S(=O)(=O)N(NC2=NS(=O)(=O)c3ccccc32)C(=O)c2ccccc2)cc1 | -4.47% |
| COCCCNC(=S)NC(=O)c1ccccc1 | 36.8% (active) |
| O=C(NCC(=O)N1CCN(c2ncc(C(F)(F)F)cc2Cl)CC1)c1ccc(Br)o1 | -1.14% |
| CC(=O)c1cnc(SCCN2C(=O)c3ccccc3C2=O)nc1C | 6.2% |
| CSc1ccc(S(=O)(=O)N2CCC(C(=O)NCCc3ccccc3)CC2)cc1 | 0.47% |
| Cc1cc(C)c(C2C3=C(Nc4c2c(C)nn4-c2ccccn2)c2ccccc2C3=O)c(C)c1 (stereo unspecified) | -1.26% |
| OC(COCCC12CC3CC(CC(C3)C1)C2)CN1CCCCC1 (stereo unspecified) | -4.31% |
| Fc1ccc(-c2ccc(NCCN3CCOCC3)nn2)cc1 | 34.4% (active) |
| CN(Cc1ccccc1)C(=O)c1cccc(C(=O)N(C)Cc2ccccc2)c1 | -3.47% |
| Cc1ccc(C(=O)N(CN2CCCC2=O)c2ccc(F)cc2)cc1 | 11.4% (active) |
| O=C(CCCCCn1c(=S)[nH]c2ccsc2c1=O)NC1CCCCC1 | -3.34% |
| COc1cc(/C=N/N2CCN(c3ccccc3)CC2)ccc1OC(C)=O | 15.1% |
| Cc1nn(CC(=O)N/N=C/c2ccc(F)cc2)c(C)c1[N+](=O)[O-] | -2.9% |
| Cc1ccccc1NC(=O)C(C)c1ccc(-c2ccccc2)c(F)c1 (stereo unspecified) | -5.36% |
| COCCNC(=O)c1ccc2c(c1)ncn2-c1ccc(C)c(Cl)c1 | -2.44% |
| Cc1[nH]n(-c2cccc(Cl)c2)c(=O)c1-c1ccc(Cl)cc1 | 12.1% |

| SMILES | max response |
| --- | --- |
| COc1cc(C(C(=O)NC2CCCC2)N(C(=O)c2ccco2)c2ccccc2C(C)=O)cc(OC)c1OC (stereo unspecified) | 3.6% |
| O=C1c2ccccc2C(=O)N1CCCc1nc(-c2ccccc2)no1 | 4.56% |
| CCn1c(SCC(=O)Nc2nccs2)nnc1-c1ccco1 | -4.57% |
| O=C1OCCN1C(=O)[C@H]1[C@H](c2ccc(Cl)cc2)C(c2cccc(Cl)c2)=NN1c1ccc(Br)cc1 | 1.68% |
| O=C(NCCN1CCCC(O)C1)c1cc(COc2c(F)cccc2F)on1 (stereo unspecified) | 9.93% |
| CC(C)CNS(=O)(=O)c1ccc(CCC(=O)NCc2ccc(Cl)cc2)cc1 | -1.7% |
| O=C(O)/C=C/C(=O)Nc1ccc(F)cc1F | 7.97% |
| Cn1c(C(=O)N2CCCC(C(=O)NCc3ccccc3)C2)cc2sccc21 (stereo unspecified) | 3.91% |
| CCn1c(SC)nc(O)c(C(c2ccc(OC)c(O)c2)c2c(O)nc(SC)n(CC)c2=O)c1=O | 18.8% |
| CN(c1ccccc1)S(=O)(=O)c1ccc(C(=O)NCCc2ccccc2)cc1 | 11.2% |
| Oc1ccc(C2Nc3cccc4cccc(c34)N2)cc1 | -1.27% |
| COc1ccc(CNC(=O)c2ccc3oc(C(C)C)nc3c2)cc1 | 43.8% (active) |
| O=C(CN1CCN(S(=O)(=O)c2ccc(Cl)s2)CC1)NCc1ccc(Cl)cc1 | 30.7% (active) |
| COc1ccc(C(O)(C2CCCCC2)C(CN2CCCC2)c2ccccc2)cc1 (stereo unspecified) | -2.99% |
| CN(CC(=O)Nc1ccc(F)cc1)CC(=O)Nc1ccc(Cl)c(S(=O)(=O)N2CCOCC2)c1 | -2.41% |
| Cc1oc2cc(Br)c(O)c(Br)c2c1C(=O)c1ccccc1 | 13.7% |
| C=CCc1cccc2cc(C(=O)OCC)c(=O)oc12 | -2.44% |
| CC(C)OC(=O)c1c(NC(=O)c2ccco2)sc2c1CCCC2 | -0.728% |
| COc1ccc(C(=O)N/N=C(\C)CC(=O)Nc2ccc(Cl)cn2)cc1 | 28.3% (active) |
| Cc1cc(C)cc(C(=O)NCCN2CCOCC2)c1 | -3.62% |
| Nc1cccc2c1C(=O)N(Cc1nnc(-c3ccccc3Br)o1)C2=O | 12.5% |
| COC(=O)c1cnc(Nc2cc(C)ccc2OC)c2ccccc12 | -3.28% |
| CCc1cc2c(NC(Cc3ccccc3)C(=O)O)ncnc2s1 (stereo unspecified) | 1.45% |
